Data on four compounds can be found in PubChem BioAssay.

Structures are written as SMILES. Where “and” joins values, the source holds several entries; their conditions need not be identical. Identical values can stand only once. Calls of active or inactive are those of the source. Unless noted, no stated cut-off is given here; in the data, active means inhibition above about 80%; inactive means the rest.

The first experiment can be described thus: growth inhibition, single agents and combos, CRL2098, cell-based, BGB or cisplatin IC20 combos, synergistic combos for chromothripsis tumors (AID 1671454).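 Further: cells exposed for 96 h before readout; 0% = vehicle DMSO and 100% = killing by high DMSO.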 The note with it: CRL2098 osteosarcoma cells, drug combinations, measured here: combination with cisplatin at IC20, at 0.5 µM, stronger effect = higher value.
Broadly, the inhibition is the relative decrease from the control value, in per cent. As to `CCCCCCNC(=O)n1cc(F)c(=O)[nH]c1=O`, the inhibition was -120% and -21%.
Same read-out and setting: in the case of `CCn1cc(C(=O)O)c(=O)c2cc(F)c(N3CCN(C)CC3)cc21` it was -57.7% and 40.3%.
Still for that read-out and setting: in the case of `Cn1cnc([N+](=O)[O-])c1Sc1ncnc2nc[nH]c12` it was -43.1% and -68.9%; in that of `O=c1[nH]cc(F)c(=O)[nH]1`, 13.5%.

A further experiment is described as follows: growth inhibition, single agents and combos, HD-MB03, cell-based, BGB or cisplatin IC20 combos, synergistic combos for chromothripsis tumors (AID 1671455; in the data active means inhibition above about 83%;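 further: 0% = vehicle DMSO and 100% = high DMSO as cytotoxic control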). The note with it: HD-MB03 medulloblastoma cells, at 0.5 µM, stronger effect = higher value.
For `CCCCCCNC(=O)n1cc(F)c(=O)[nH]c1=O`, the inhibition was -1.02% (inactive) and -7.18% (inactive).
The same measure, in the same setting: the result for `CCn1cc(C(=O)O)c(=O)c2cc(F)c(N3CCN(C)CC3)cc21` reads -16.4% (inactive) and 1.14% (inactive); that for `Cn1cnc([N+](=O)[O-])c1Sc1ncnc2nc[nH]c12`, -1.96% (inactive) and 2.76% (inactive).
Still for that read-out and setting: in the case of `O=c1[nH]cc(F)c(=O)[nH]1` it was -10.4% (inactive).

The experiment is the same for the next values; noted with them: HD-MB03 medulloblastoma cells, measured here: combo with BGB at IC20, at 0.5 µM, stronger effect = higher value.
`CCCCCCNC(=O)n1cc(F)c(=O)[nH]c1=O`: the inhibition was -21.9% and -3.96%.
Still for that read-out and setting: in the case of `CCn1cc(C(=O)O)c(=O)c2cc(F)c(N3CCN(C)CC3)cc21` it was -17.4% and 6.49%; in that of `Cn1cnc([N+](=O)[O-])c1Sc1ncnc2nc[nH]c12`, -3.82% and 4.08%; in that of `O=c1[nH]cc(F)c(=O)[nH]1`, -12.3%.

The experiment is the same for the next values; noted with them: HD-MB03 medulloblastoma cells, measured here: combo with cisplatin at IC20, at 0.5 µM, stronger effect = higher value.
Regarding `CCCCCCNC(=O)n1cc(F)c(=O)[nH]c1=O`, the inhibition is 21% and -14.9%.
For `CCn1cc(C(=O)O)c(=O)c2cc(F)c(N3CCN(C)CC3)cc21`, the inhibition is -24.9% and -8.23%.
The same measure, in the same setting: the result for `Cn1cnc([N+](=O)[O-])c1Sc1ncnc2nc[nH]c12` reads -5.61% and 15.3%; that for `O=c1[nH]cc(F)c(=O)[nH]1`, -6.42%.

A short description of another experiment: growth inhibition, single agents and combos, UWB1.289, cell-based, BGB or cisplatin combos, synergistic combos for chromothripsis tumors (AID 1671456).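 Further: cells exposed to compound for four days; 0% = vehicle DMSO and 100% = killing by high DMSO.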 The note with it: UWB1.289 ovarian carcinoma cells, at 0.5 µM, stronger effect = higher value.
On to `CCCCCCNC(=O)n1cc(F)c(=O)[nH]c1=O`, for which the inhibition is 5.77% (inactive) and 18.7% (inactive).
In the case of `CCn1cc(C(=O)O)c(=O)c2cc(F)c(N3CCN(C)CC3)cc21`, the inhibition is -8.81% (inactive) and 8.67% (inactive).
For the compound `Cn1cnc([N+](=O)[O-])c1Sc1ncnc2nc[nH]c12`, the inhibition was 39.3% (inactive) and 42.9% (inactive).
Regarding `O=c1[nH]cc(F)c(=O)[nH]1`, the inhibition is 0.81% (inactive).

Still in this experiment, the particulars now being: UWB1.289 ovarian carcinoma cells, measured here: inhibition with BGB combination, at 0.05 µM, stronger effect = higher value.
Regarding `CCCCCCNC(=O)n1cc(F)c(=O)[nH]c1=O`, the inhibition is -24.4% and -30.3%.
Same read-out and setting: the result for `CCn1cc(C(=O)O)c(=O)c2cc(F)c(N3CCN(C)CC3)cc21` reads -24.8% and -1.17%; that for `Cn1cnc([N+](=O)[O-])c1Sc1ncnc2nc[nH]c12`, -15.3% and -18.7%.
Consider `O=c1[nH]cc(F)c(=O)[nH]1`, for which the inhibition was -23.6%.

The same experiment, now with this note: UWB1.289 ovarian carcinoma cells, measured here: inhibition with cisplatin combination, at 0.05 µM, stronger effect = higher value.
As to `CCCCCCNC(=O)n1cc(F)c(=O)[nH]c1=O`, the inhibition was -28.4% and -20.9%.
Regarding `CCn1cc(C(=O)O)c(=O)c2cc(F)c(N3CCN(C)CC3)cc21`, the inhibition was -21.6% and 2.48%.
For `Cn1cnc([N+](=O)[O-])c1Sc1ncnc2nc[nH]c12`, the inhibition was -7.01% and -1.15%.
On the same count and under the same terms, the result for `O=c1[nH]cc(F)c(=O)[nH]1` reads -10.5%.

A short description of another experiment: growth inhibition, single agents and combos, LFS_MB_2R, cell-based, cisplatin combos, synergistic combos for chromothripsis tumors (AID 1671457).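 Further: cells exposed to compound for four days before readout.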 The note with it: LFS_MB_2R medulloblastoma cells, at 0.5 µM, stronger effect = higher value.
On to `CCCCCCNC(=O)n1cc(F)c(=O)[nH]c1=O`, for which the inhibition was -18.7% (inactive) and -16.7% (inactive).
For `CCn1cc(C(=O)O)c(=O)c2cc(F)c(N3CCN(C)CC3)cc21`, the inhibition is -5.46% (inactive) and 1.79% (inactive).
On the same count and under the same terms, in the case of `Cn1cnc([N+](=O)[O-])c1Sc1ncnc2nc[nH]c12` it was -16.6% (inactive) and -22.7% (inactive); in that of `O=c1[nH]cc(F)c(=O)[nH]1`, -13.7% (inactive).

Still in this experiment, the particulars now being: LFS_MB_2R medulloblastoma cells, measured here: combination with cisplatin, at 0.5 µM, stronger effect = higher value.
Take `CCCCCCNC(=O)n1cc(F)c(=O)[nH]c1=O`: the inhibition is -15.8% and -16.6%.
As for `CCn1cc(C(=O)O)c(=O)c2cc(F)c(N3CCN(C)CC3)cc21`, the inhibition is 3.08% and 3.79%.
In the case of `Cn1cnc([N+](=O)[O-])c1Sc1ncnc2nc[nH]c12`, the inhibition was -17.1% and -11.6%.
Still for that read-out and setting: in the case of `O=c1[nH]cc(F)c(=O)[nH]1` it was -7.48%.

The same experiment, now with this note: LFS_MB_2R medulloblastoma cells, measured here: combination with cisplatin, at 5 µM, stronger effect = higher value.
Turning to `CCCCCCNC(=O)n1cc(F)c(=O)[nH]c1=O`, the inhibition was -25.7% and -25.2%.
As for `CCn1cc(C(=O)O)c(=O)c2cc(F)c(N3CCN(C)CC3)cc21`, the inhibition is -14.9% and -26.1%.
Regarding `Cn1cnc([N+](=O)[O-])c1Sc1ncnc2nc[nH]c12`, the inhibition is -20.9% and -25.4%.
On the same count and under the same terms, the result for `O=c1[nH]cc(F)c(=O)[nH]1` reads -1.94%.

Another experiment in a line: growth inhibition, MDA-MB-436, cell-based, BGB or cisplatin combos, synergistic combos for chromothripsis tumors (AID 1671458; call rule not given here;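 further: cells exposed for 96 hours; 0% = vehicle DMSO and 100% = killing by high DMSO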). The note with it: MDA-MB-436 breast carcinoma growth inhibition, drug combinations; at 0.5 µM; stronger effect = higher value.
Regarding `CCCCCCNC(=O)n1cc(F)c(=O)[nH]c1=O`, the inhibition is -3.42% (inactive) and -19.4% (inactive).
As for `CCn1cc(C(=O)O)c(=O)c2cc(F)c(N3CCN(C)CC3)cc21`, the inhibition was -8.42% (inactive) and -1.21% (inactive).
With `Cn1cnc([N+](=O)[O-])c1Sc1ncnc2nc[nH]c12`, the inhibition was -2.35% (inactive) and 8.87% (inactive).
On the same count and under the same terms, in the case of `O=c1[nH]cc(F)c(=O)[nH]1` it was -17.3% (inactive).

The same experiment, now with this note: MDA-MB-436 breast carcinoma growth inhibition, drug combinations; measured here: BGB combination; at 0.5 µM; stronger effect = higher value.
Turning to `CCCCCCNC(=O)n1cc(F)c(=O)[nH]c1=O`, the inhibition was -7.14% and -19.3%.
Regarding `CCn1cc(C(=O)O)c(=O)c2cc(F)c(N3CCN(C)CC3)cc21`, the inhibition is -5.87% and 9.12%.
Same read-out and setting: in the case of `Cn1cnc([N+](=O)[O-])c1Sc1ncnc2nc[nH]c12` it was -11.4% and 6.51%; in that of `O=c1[nH]cc(F)c(=O)[nH]1`, -27.5%.

Still in this experiment, the particulars now being: MDA-MB-436 breast carcinoma growth inhibition, drug combinations; measured here: BGB combination; at 5 µM; stronger effect = higher value.
In the case of `CCCCCCNC(=O)n1cc(F)c(=O)[nH]c1=O`, the inhibition was 9.33% and -1.4%.
As to `CCn1cc(C(=O)O)c(=O)c2cc(F)c(N3CCN(C)CC3)cc21`, the inhibition is -7.49% and 1.82%.
Same read-out and setting: the result for `Cn1cnc([N+](=O)[O-])c1Sc1ncnc2nc[nH]c12` reads 17.6% and 21.4%; that for `O=c1[nH]cc(F)c(=O)[nH]1`, -5.42%.

Staying with this experiment, now noted: MDA-MB-436 breast carcinoma growth inhibition, drug combinations; measured here: cisplatin combination; at 0.5 µM; stronger effect = higher value.
For the compound `CCCCCCNC(=O)n1cc(F)c(=O)[nH]c1=O`, the inhibition was -19.1% and -44.2%.
For `CCn1cc(C(=O)O)c(=O)c2cc(F)c(N3CCN(C)CC3)cc21`, the inhibition is -16.3% and -4.65%.
The same measure, in the same setting: in the case of `Cn1cnc([N+](=O)[O-])c1Sc1ncnc2nc[nH]c12` it was -16% and 2.87%.
On the same count and under the same terms, in the case of `O=c1[nH]cc(F)c(=O)[nH]1` it was -20.4%.
